{
  "source": "the supplement of paper PMC10121225",
  "note": "Structures can show the parent of a compound that is named as a salt.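 Also: immunostained co-cultures imaged by high-content microscopy, Z-score per plate against mean and SD of 0.1% DMSO wells, compounds added on differentiation day 18, analysed day 21.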",
  "data": [
    {"test_system": "hN + hpA co-culture (H1 iNGN2 human neurons + human primary astrocytes)", "assay": "presynaptic density (SYNAPSIN1 puncta per MAP2 neurite area), Z-score vs DMSO controls; higher = more presynaptic puncta (synapse-promoting)", "details": "3 µM; 72 h", "values": [
      {"smiles": "Oc1ncnc2[nH]ncc12", "note": "[Allopurinol]", "presynaptic density (Z-score)": -0.774},
      {"smiles": "O=C(O)Cc1cccc(OCCCN(Cc2cccc(C(F)(F)F)c2Cl)CC(c2ccccc2)c2ccccc2)c1", "presynaptic density (Z-score)": -1.54},
      {"smiles": "CC1(COc2ccc3c(c2)ncn3-c2ccc3cccc(N4CCC(N)CC4)c3n2)COC1", "presynaptic density (Z-score)": -0.296},
      {"smiles": "Cc1cnc(-c2cc(N3CCN(C(=O)CCS(C)(=O)=O)CC3)ncc2Cl)c(C)c1", "presynaptic density (Z-score)": -1.22},
      {"smiles": "CC1COCCN1c1cc(C2(S(C)(=O)=O)CC2)nc(-c2cccc3[nH]ccc23)n1", "note": "(stereo not given)", "presynaptic density (Z-score)": 0.445},
      {"smiles": "O=C(NNc1ccccc1)c1ccncc1", "presynaptic density (Z-score)": -0.884},
      {"smiles": "CC1(C)CCC(c2ccc(Cl)cc2)=C(CN2CCN(c3ccc(C(=O)NS(=O)(=O)c4ccc(N[C@H](CCN5CCOCC5)CSc5ccccc5)c(S(=O)(=O)C(F)(F)F)c4)cc3)CC2)C1", "presynaptic density (Z-score)": 0.29},
      {"smiles": "COc1nc(C)cnc1NS(=O)(=O)c1cccnc1-c1ccc(-c2nnco2)cc1", "note": "[Zibotentan (ZD4054)]", "presynaptic density (Z-score)": -1.1},
      {"smiles": "CC12CC3CC(C)(C1)CC(N)(C3)C2", "presynaptic density (Z-score)": -1.67},
      {"smiles": "CC(C)OC(=O)C1=CN(C(=O)c2ccc(F)c(F)c2)CC(C)(C)c2c1[nH]c1ccccc21", "presynaptic density (Z-score)": -0.269},
      {"smiles": "NC(=O)c1cccc(-c2cc(Nc3ccc(OC(F)(F)F)cc3)ncn2)c1", "presynaptic density (Z-score)": -1.31},
      {"smiles": "COc1cccc2c1C(=O)c1c(O)c3c(c(O)c1C2=O)C[C@@](O)(C(C)=O)C[C@@H]3O[C@H]1C[C@H](N)[C@H](O)[C@H](C)O1", "note": "[Daunorubicin HCl]", "presynaptic density (Z-score)": 0.0215},
      {"smiles": "CCN1CCCC1CNC(=O)c1cc(S(N)(=O)=O)ccc1OC", "note": "(single isomer, unassigned; (-)) [(-)-Sulpiride]", "presynaptic density (Z-score)": -1.09},
      {"smiles": "CC1=C(/C=C/C(C)=C/C=C/C(C)=C\\C(=O)O)C(C)(C)CCC1", "note": "[Isotretinoin]", "presynaptic density (Z-score)": -2.56},
      {"smiles": "CC(C)(F)C[C@H](N[C@@H](c1ccc(-c2ccc(S(C)(=O)=O)cc2)cc1)C(F)(F)F)C(=O)NC1(C#N)CC1", "note": "[Odanacatib (MK-0822)]", "presynaptic density (Z-score)": -0.252},
      {"smiles": "COC1CC2CCC(C)C(O)(O2)C(=O)C(=O)N2CCCCC2C(=O)OC(C(C)CC2CCC(OC(=O)C(C)(CO)CO)C(OC)C2)CC(=O)C(C)C=C(C)C(O)C(OC)C(=O)C(C)CC(C)C=CC=CC=C1C", "note": "(stereo not given) [Temsirolimus (CCI-779]", "presynaptic density (Z-score)": 0.145},
      {"smiles": "NC1(Cc2ccc(Cl)cc2)CCN(c2ncnc3[nH]ccc23)CC1", "presynaptic density (Z-score)": -0.622},
      {"smiles": "COc1cc(F)c(F)c(Nc2ccc(I)cc2F)c1NS(=O)(=O)C1(CC(O)CO)CC1", "note": "(stereo not given) [Refametinib (RDEA119]", "presynaptic density (Z-score)": 0.433},
      {"smiles": "Cc1ccc2c(=O)c3cccc(CC(=O)O)c3oc2c1C", "note": "[DMXAA (Vadimezan)]", "presynaptic density (Z-score)": -1.15},
      {"smiles": "O=C1c2ccccc2-c2n[nH]c3cccc1c23", "note": "[Anthra[1-9-cd]pyrazol-6(2H)-one]", "presynaptic density (Z-score)": 0.183},
      {"smiles": "CCN[C@H]1CN(CCCOC)S(=O)(=O)c2sc(S(N)(=O)=O)cc21", "note": "[Brinzolamide]", "presynaptic density (Z-score)": -0.474},
      {"smiles": "NC1(c2ccc(-c3nc4ccn5c(=O)[nH]nc5c4cc3-c3ccccc3)cc2)CCC1", "presynaptic density (Z-score)": -1.01},
      {"smiles": "NC(=O)Nc1cc(-c2cccc(F)c2)sc1C(=O)N[C@H]1CCCNC1", "presynaptic density (Z-score)": 0.58},
      {"smiles": "COc1ccc2cc(-c3nc(-c4ccc([S+](C)[O-])cc4)[nH]c3-c3ccncc3)ccc2c1", "note": "(stereo not given) [Tie2 kinase inhibitor]", "presynaptic density (Z-score)": -0.787},
      {"smiles": "CS(=O)(=O)c1ccc(-c2cnc(N)c(C(=O)Nc3ccccc3)n2)cc1", "presynaptic density (Z-score)": -0.463},
      {"smiles": "CC1(C)CCC(CN2CCN(c3ccc(C(=O)NS(=O)(=O)c4ccc(NCC5CCOCC5)c([N+](=O)[O-])c4)c(Oc4cnc5[nH]ccc5c4)c3)CC2)=C(c2ccc(Cl)cc2)C1", "presynaptic density (Z-score)": -1.11},
      {"smiles": "CCCCN1CCCCC1C(=O)Nc1c(C)cccc1C", "note": "(stereo not given) [Bupivacaine HCl]", "presynaptic density (Z-score)": -0.239},
      {"smiles": "O=C(Cc1ccc(-c2ccc(OCCN3CCOCC3)cc2)cn1)NCc1ccccc1", "presynaptic density (Z-score)": -5.26},
      {"smiles": "O=C1NC(=O)/C(=C/c2cccc(C(F)(F)F)c2)S1", "presynaptic density (Z-score)": -1.18},
      {"smiles": "COc1ccc(C(=O)Nc2sc3c(c2C(N)=O)CCCC3)cc1OC", "presynaptic density (Z-score)": 0.457},
      {"smiles": "CCc1cncnc1N1CCN(Cc2nc3ccc(C(F)(F)F)cc3[nH]2)CC1", "presynaptic density (Z-score)": -0.739},
      {"smiles": "CN[C@H]1CC[C@@H](c2ccc(Cl)c(Cl)c2)c2ccccc21", "presynaptic density (Z-score)": 1.13},
      {"smiles": "CC(C)C[C@H](NC(=O)CNC(=O)c1cc(Cl)ccc1Cl)B(O)O", "presynaptic density (Z-score)": -3.07},
      {"smiles": "COc1cc(Nc2c(C#N)cnc3cc(OCCCN4CCN(C)CC4)c(OC)cc23)c(Cl)cc1Cl", "note": "[Bosutinib (SKI 606)]", "presynaptic density (Z-score)": -1.36},
      {"smiles": "C#Cc1cccc(Nc2ncnc3cc(OCCOC)c(OCCO)cc23)c1", "presynaptic density (Z-score)": -0.577}
    ]}
  ]
}
